Screening data deposited in PubChem BioAssay by National Center for Advancing Translational Sciences (NCATS).
MCF10A rereplic = DNA re-replication induction in MCF 10a cells | MCF 10A DNA re-replication, Hoechst nuclear intensity, 48 h | Potency, µM (doses to about 46.1 µM), most hits filed as activators | hit rate 2.9% among 350,000 | AID 624296; further: nearly all actives have a fitted effect of over 50% in size
PINK1 expr mod = modulators of PINK1 expression; PINK1 immunofluorescence, high-content cytometry, 24 h; Potency, µM (doses to about 76.6 µM), hits mostly activators; hit rate 0.2% among 410,000; active means well fitted activation curve with a large enough effect; inconclusive means small, poorly fitted or top-dose-only effect; cell line not stated here; further: nearly all actives have a fitted effect of over 65% in size
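Measures PINK1 amount and localization on or inside mitochondria by immunofluorescence. Stable cells get compounds at 5 concentrations for 24 hours before fixation and staining; CCCP controls included.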
SW480 rereplic = DNA re-replication induction in SW480 cells. hit rate 1.8% among 340,000. SW480 DNA re-replication, Hoechst DNA content imaging, 48 h. Potency, µM (series often up to 46.1 µM), hits mostly activators; further: nearly all actives have a fitted effect of over 55% in size
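First, 250 cells per well were seeded. Next, compound or vehicle (23 nL) was pinned in, plates sat 48 hr at 37 C. Finally Hoechst was added for 40 min before fluorescence scanning.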
KB-V1 MDR tox = kills drug-selected multidrug resistant KB-V1 cells; KB-V1 MDR cells viability, CellTiter-Glo, 72 h; Potency, µM (titrated, usually from 46.1 µM), usual class: cytotoxic; hit rate 3.4% among 400,000; further: nearly all actives have a fitted effect of over 60% in size
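In this primary screen, KB-V1 cells overexpressing P-gp are incubated with library compounds (lowest to highest concentration) for 72 h at 37 degrees C before a luminescent ATP viability read.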
PTAP TSG101 blk = blocks PTAP/TSG101 interaction to inhibit HIV-1 budding. Q99816. Fluorescence polarization, FITC-PTAP peptide / Tsg101 binding. Potency, µM (doses to about 115 µM), usual class: inhibitors. AID 493005. 340,000 tested, under 10 active; active means well fitted inhibition curve with a large enough effect in the main read-out, with a control signal flat, not every such curve was filed as active; inconclusive means small, poorly fitted or top-dose-only effect, or effect the other way, or a change in a side signal; inactive means no such curve, though single readings can be large or run the other way
Target sequence (Q99816 whole entry, looked up): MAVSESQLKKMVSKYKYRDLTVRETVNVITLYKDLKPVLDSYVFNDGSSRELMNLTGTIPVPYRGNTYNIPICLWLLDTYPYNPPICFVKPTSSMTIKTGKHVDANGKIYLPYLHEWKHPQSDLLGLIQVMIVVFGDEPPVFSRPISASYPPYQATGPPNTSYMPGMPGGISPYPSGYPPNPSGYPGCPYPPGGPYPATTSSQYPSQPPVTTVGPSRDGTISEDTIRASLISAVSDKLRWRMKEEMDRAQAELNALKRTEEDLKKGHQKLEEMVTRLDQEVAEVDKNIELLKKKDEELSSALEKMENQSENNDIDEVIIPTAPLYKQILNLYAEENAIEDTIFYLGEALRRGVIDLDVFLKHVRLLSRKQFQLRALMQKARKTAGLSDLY
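Fluorescence polarization binding of Tsg101 binding domain (10 uM final) to FITC-labeled PTAP peptide (50 nM final) in HEPES pH 7.5 buffer with NaCl, Tween 20, EDTA, TCEP. Compounds added before peptide; binding 20 min at RT.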
KB-3-1 cytotox = kills parental KB-3-1 adenocarcinoma cells. KB-3-1 viability, CellTiter-Glo ATP luminescence, 72 h. Potency, µM (titrated, usually from 46.1 µM), actives largely listed as cytotoxic. hit rate 1.4% among 400,000; further: nearly all actives have a fitted effect of over 60% in size
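Luminescent ATP read-out (CellTiter-Glo) measures survival of drug-naive KB-3-1 cells after 72 h compound exposure at 37 °C. Titration series was screened from lowest to highest concentration, with DMSO vehicle plates as background controls.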
Large screens that a line does not name were inactive. Most compounds without a hit are left out; they make up all but 6.8% or so of the library. Unless noted, the call rests on the fitted dose curve; in most records, active means well fitted curve in the direction sought with a large enough effect; inconclusive means small, poorly fitted or top-dose-only effect, or another doubt; inactive means no such curve, though single readings can be large; an effect the other way counts as inactive or inconclusive.

Cc1nn(Cc2ccccc2)c(C)c1NC(=O)c1cc(-c2ccc3c(c2)OCO3)on1	MCF10A rereplic 9.2µM, PINK1 expr mod inconclusive, KB-3-1 cytotox inconclusive
CCc1ccc(NC(=O)CN2CCCN(Cc3cccc(Cl)c3)S2(=O)=O)cc1	none (no result: MCF10A rereplic, SW480 rereplic, PTAP TSG101 blk)
O=C(N/N=C/c1ccccc1)c1[nH]c2ccc(Br)cc2c1-c1ccccc1	MCF10A rereplic inconclusive, SW480 rereplic inconclusive, KB-V1 MDR tox 0.82µM, KB-3-1 cytotox 0.73µM
CC(/C=N/n1cnnc1)=C\c1ccccc1	KB-V1 MDR tox 1.84µM, KB-3-1 cytotox 5.17µM
COC(=O)CC(c1ccc(F)cc1)n1c(C)ccc1C (centres undefined)	MCF10A rereplic 23µM
Cc1cccc(CNc2ccnc(-c3ccccc3CN(C)C)n2)c1	none (no result: MCF10A rereplic, SW480 rereplic, KB-V1 MDR tox, PTAP TSG101 blk, KB-3-1 cytotox)
COc1ccc(C2=NN(C(=O)CSc3ncccn3)C(c3ccc(C)cc3)C2)cc1 (centres undefined)	MCF10A rereplic inconclusive, SW480 rereplic inconclusive, KB-V1 MDR tox 23.1µM
CCC(COC(=O)Nc1cccc(C)c1C)NC(=O)OCC(C)C (centres undefined)	KB-V1 MDR tox 9.2µM (no result: PTAP TSG101 blk)
CCOC(=O)c1c(S(=O)(=O)N2CCCC(C(=O)N3CCN(c4cccc(C)c4C)CC3)C2)c(C)n(C)c1C (centres undefined)	none (no result: MCF10A rereplic, SW480 rereplic, PTAP TSG101 blk)
Cc1c(C(=O)NCc2ccc(F)cc2)sc(=O)n1Cc1ccc(Cl)c(Cl)c1	KB-V1 MDR tox 16.4µM, KB-3-1 cytotox inconclusive (no result: MCF10A rereplic, SW480 rereplic, PTAP TSG101 blk)
O=C(NCc1cccs1)C1CCCN1S(=O)(=O)c1ccccc1F (centres undefined)	KB-V1 MDR tox 11.6µM
Brc1cccc(-c2nnc3sc(CN4CCCCC4)cn23)c1	KB-V1 MDR tox inconclusive (no result: PTAP TSG101 blk)
COC(=O)[C@@]12C[C@@H](CC(=O)NCCc3ccccc3OC)C(=O)N(Cc3ccc4c(c3)OCO4)C1=CCC(C)(C)C2	KB-V1 MDR tox inconclusive (no result: MCF10A rereplic, PINK1 expr mod, SW480 rereplic, PTAP TSG101 blk)
CNS(=O)(=O)c1cnccc1N1CCN(c2cccc(Cl)c2)CC1	none
CCN(CC)CCNC(=O)c1cc2c(-c3ccc(Cl)cc3)nn(C)c2s1	SW480 rereplic inconclusive, KB-V1 MDR tox inconclusive, KB-3-1 cytotox inconclusive
C(=N\N1CCN(C2c3ccccc3-c3ccccc32)CC1)/c1cccnc1	MCF10A rereplic inconclusive, KB-V1 MDR tox inconclusive
C=CCN=C1CC(C)(C)CC(=O)/C1=C(\O)c1ccccc1	none
Cc1noc(C)c1CC(=O)N1CCOc2c(cc(-c3nc4ccccc4s3)cc2OC2CCOC2)C1 (centres undefined)	none (no result: MCF10A rereplic, SW480 rereplic, KB-V1 MDR tox, PTAP TSG101 blk, KB-3-1 cytotox)
COC(=O)c1c(-c2cccs2)csc1NC(=O)COc1ccc(C(C)C)cc1	none (no result: MCF10A rereplic, SW480 rereplic, KB-V1 MDR tox, PTAP TSG101 blk, KB-3-1 cytotox)
COC(=O)c1cccc(S(=O)(=O)N2CCC(n3nnc4cc(F)ccc43)CC2)c1	KB-V1 MDR tox 16µM
CCN1C(=O)CC(CC(=O)N2CCC(c3nc4ccc(F)cc4[nH]3)CC2)(c2ccccc2C)C1=O (centres undefined)	none (no result: MCF10A rereplic, SW480 rereplic, KB-V1 MDR tox, PTAP TSG101 blk, KB-3-1 cytotox)
COc1ccc(Cn2nnnc2C(c2cccs2)N2CCCCCC2)cc1 (centres undefined)	KB-V1 MDR tox 16.4µM, KB-3-1 cytotox inconclusive
COC(=O)[C@@]12C[C@@H](CC(=O)NCc3ccc(C)o3)C(=O)N(Cc3ccc4c(c3)OCO4)C1=CCC(C)(C)C2	KB-V1 MDR tox inconclusive (no result: MCF10A rereplic, PINK1 expr mod, SW480 rereplic, PTAP TSG101 blk)
COc1ccc(NC(=O)c2cc(-c3ccc(F)cc3)no2)cc1OC	KB-V1 MDR tox inconclusive (no result: MCF10A rereplic, SW480 rereplic, PTAP TSG101 blk)
CC(=O)c1cccc(-c2ccnc3c2CC(C(=O)NCc2ccc(F)c(F)c2)O3)c1 (centres undefined)	KB-V1 MDR tox inconclusive, KB-3-1 cytotox 5.2µM (no result: MCF10A rereplic, SW480 rereplic, PTAP TSG101 blk)
Cc1ccc(NC(=S)NC2CCSc3ccccc32)cc1C (centres undefined)	MCF10A rereplic 18µM, PINK1 expr mod inconclusive, SW480 rereplic 18µM, KB-3-1 cytotox inconclusive
CC(=O)CSc1ccc(-c2nc3cc(C)c(C)cc3[nH]2)cn1	KB-V1 MDR tox inconclusive
O=[N+]([O-])c1c(NCCCO)cc(N2CCN(Cc3ccc4c(c3)OCO4)CC2)c2nonc12	MCF10A rereplic inconclusive, KB-V1 MDR tox 16µM
CCOC(=O)C1=C(O)/C(=C/c2ccc(-c3ccccc3C(=O)O)o2)SC1=Nc1ccc(OC)cc1	none
COc1ccc(/C=N\NC(=O)c2sccc2C)cc1Cn1nc(C)cc1C	KB-V1 MDR tox 6.51µM, KB-3-1 cytotox inconclusive
CC(=O)C1=NN(c2ccccc2)C(c2ccc3c(c2)OCO3)N1c1ccccc1 (centres undefined)	MCF10A rereplic 8.2µM, SW480 rereplic 5.8µM, KB-3-1 cytotox inconclusive
CCC1CN(CC(=O)NC(C)c2cn(C)nc2C)Cc2cc(OC)ccc2O1 (centres undefined)	none (no result: MCF10A rereplic, SW480 rereplic, KB-V1 MDR tox, PTAP TSG101 blk, KB-3-1 cytotox)
CCOC(=O)c1c(C)[nH]c(CCC(=O)NC(C)c2ccccc2)c1C (centres undefined)	none (no result: MCF10A rereplic, SW480 rereplic, KB-V1 MDR tox, PTAP TSG101 blk, KB-3-1 cytotox)
